Source: PubChem BioAssay
For some assays here: Potency and affinity values are given separately. Calls of active or inactive are those of the source. Unless noted, how the calls were made is not given here.

Legend:
[1] = antimalarial activity against Dd2 strain (AID 2302;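 active means growth inhibition above 50% at the single 2 µM test dose, taken to imply half-maximal potency below 2 µM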;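 further: 0% = DMSO untreated growth and 100% = chloroquine plus artemisinin killed control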); conditions: P. falciparum Dd2 in RBCs, LDH growth readout, 72 h; at 2 µM; active compounds read high
[2] = HepG2 cytotoxicity, primary screen, cytotoxicity control for P. falciparum antimalarial project, cell-based, ATP luminescence (AID 2303;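 active means inhibition above 50%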;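 further: 0% = DMSO wells and 100% = digitonin-killed cells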); conditions: HepG2 viability, 24-48 h, at 10 µM, active compounds read high
[3] = molecular target: L-lactate dehydrogenase (Plasmodium falciparum (isolate CDC / Honduras)) (UniProt Q27743); assay: PfLDH activity inhibition – cell lysate, 3D7 strain, counter-screen for P. falciparum growth inhibition project (AID 2304);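 further: 0% = vehicle and 100% = reference inhibitor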; conditions: P. falciparum 3D7 crude extract, LDH APAD/NBT absorbance; at 2 µM; active compounds read high
Chain of L-lactate dehydrogenase (Plasmodium falciparum (isolate CDC / Honduras)) (Q27743 whole entry, looked up): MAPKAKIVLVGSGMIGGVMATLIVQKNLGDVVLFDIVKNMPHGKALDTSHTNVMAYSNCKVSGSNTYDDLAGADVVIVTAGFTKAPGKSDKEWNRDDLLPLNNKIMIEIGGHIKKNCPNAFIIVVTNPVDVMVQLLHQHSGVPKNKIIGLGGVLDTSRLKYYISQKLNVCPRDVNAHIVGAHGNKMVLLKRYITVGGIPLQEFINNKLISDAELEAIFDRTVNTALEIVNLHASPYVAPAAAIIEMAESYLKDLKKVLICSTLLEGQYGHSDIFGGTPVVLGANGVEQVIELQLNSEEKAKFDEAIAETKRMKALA

[4] = inhibition of 3D7 malaria parasite growth – strain 3D7 (AID 2306);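 further: 0% = DMSO wells and 100% = chloroquine plus artemisinin control wells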; conditions: P. falciparum 3D7 erythrocytic growth, LDH absorbance, 72 h; at 2 µM; active compounds read high
[5] = molecular target: Calcium-dependent protein kinase 1 (Plasmodium falciparum (isolate 3D7)) (UniProt P62344); assay: PfCDPK1 kinase inhibitors, biochemical, TCAMS library (AID 1159585; cut-off not given, nearly all actives have IC50 up to about 0.98 µM;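 further: inhibitors leave more ATP so luminescence rises with inhibition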); conditions: recombinant PfCDPK1, Kinase-Glo ATP depletion luminescence
Chain of Calcium-dependent protein kinase 1 (Plasmodium falciparum (isolate 3D7)) (P62344 whole entry, looked up): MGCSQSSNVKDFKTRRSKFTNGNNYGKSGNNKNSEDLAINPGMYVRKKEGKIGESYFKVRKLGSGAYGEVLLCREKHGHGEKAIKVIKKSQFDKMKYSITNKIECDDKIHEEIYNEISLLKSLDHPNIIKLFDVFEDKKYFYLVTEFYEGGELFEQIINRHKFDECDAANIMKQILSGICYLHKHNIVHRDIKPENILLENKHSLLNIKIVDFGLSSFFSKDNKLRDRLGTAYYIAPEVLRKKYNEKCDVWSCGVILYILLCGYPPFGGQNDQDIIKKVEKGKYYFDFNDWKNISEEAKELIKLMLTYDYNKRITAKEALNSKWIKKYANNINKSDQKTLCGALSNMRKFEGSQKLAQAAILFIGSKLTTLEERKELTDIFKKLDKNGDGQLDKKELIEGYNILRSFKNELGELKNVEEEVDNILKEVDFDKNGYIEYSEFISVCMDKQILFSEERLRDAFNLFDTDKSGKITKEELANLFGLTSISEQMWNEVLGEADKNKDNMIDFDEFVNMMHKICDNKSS

[6] = molecular target: Plasmodium falciparum protein kinase 6 (PK6, PF3D7_1337100) (UniProt Q8IDW1); assay: PfPK6 kinase inhibitors, biochemical, TCAMS library (AID 1159586); conditions: recombinant PfPK6, Kinase-Glo ATP depletion luminescence
Chain of Plasmodium falciparum protein kinase 6 (PK6, PF3D7_1337100) (Q8IDW1 1-305): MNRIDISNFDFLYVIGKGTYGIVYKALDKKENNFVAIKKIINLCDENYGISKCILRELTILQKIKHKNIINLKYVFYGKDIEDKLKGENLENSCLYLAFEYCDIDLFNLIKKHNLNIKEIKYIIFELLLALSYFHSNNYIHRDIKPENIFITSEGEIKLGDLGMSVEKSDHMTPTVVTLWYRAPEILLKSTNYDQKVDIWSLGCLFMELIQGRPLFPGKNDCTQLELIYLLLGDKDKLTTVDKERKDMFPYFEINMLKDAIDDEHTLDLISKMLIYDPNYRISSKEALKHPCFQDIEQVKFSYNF

[7] = molecular target: Protein kinase 7 (PK7), Plasmodium falciparum 3D7 (PF3D7_0213400) (UniProt Q7YTF7); assay: inhibition of Plasmodium PK7 catalytic activity – biochemical, TCAMS antimalarial set, Kinase-Glo luminescence (AID 1159587); conditions: recombinant PfPK7, Kinase-Glo ATP depletion luminescence
Chain of Protein kinase 7 (PK7), Plasmodium falciparum 3D7 (PF3D7_0213400) (Q7YTF7 1-343): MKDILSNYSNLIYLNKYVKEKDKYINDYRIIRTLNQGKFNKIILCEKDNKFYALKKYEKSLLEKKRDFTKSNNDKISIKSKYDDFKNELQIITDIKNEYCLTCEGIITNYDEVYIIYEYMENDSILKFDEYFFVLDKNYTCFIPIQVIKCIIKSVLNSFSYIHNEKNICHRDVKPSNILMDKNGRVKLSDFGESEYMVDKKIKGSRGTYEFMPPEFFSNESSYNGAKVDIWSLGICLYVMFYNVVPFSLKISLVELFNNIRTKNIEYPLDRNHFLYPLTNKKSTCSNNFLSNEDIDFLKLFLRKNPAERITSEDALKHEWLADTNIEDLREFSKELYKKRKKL

[8] = molecular target: Calcium-dependent protein kinase 4 (Plasmodium falciparum (isolate 3D7)) (UniProt Q8IBS5); assay: PfCDPK4 kinase inhibitors, biochemical, TCAMS library (AID 1159588; cut-off not given, nearly all actives have IC50 up to about 0.91 µM); conditions: recombinant PfCDPK4, Kinase-Glo ATP depletion luminescence
Chain of Calcium-dependent protein kinase 4 (Plasmodium falciparum (isolate 3D7)) (Q8IBS5 whole entry, looked up): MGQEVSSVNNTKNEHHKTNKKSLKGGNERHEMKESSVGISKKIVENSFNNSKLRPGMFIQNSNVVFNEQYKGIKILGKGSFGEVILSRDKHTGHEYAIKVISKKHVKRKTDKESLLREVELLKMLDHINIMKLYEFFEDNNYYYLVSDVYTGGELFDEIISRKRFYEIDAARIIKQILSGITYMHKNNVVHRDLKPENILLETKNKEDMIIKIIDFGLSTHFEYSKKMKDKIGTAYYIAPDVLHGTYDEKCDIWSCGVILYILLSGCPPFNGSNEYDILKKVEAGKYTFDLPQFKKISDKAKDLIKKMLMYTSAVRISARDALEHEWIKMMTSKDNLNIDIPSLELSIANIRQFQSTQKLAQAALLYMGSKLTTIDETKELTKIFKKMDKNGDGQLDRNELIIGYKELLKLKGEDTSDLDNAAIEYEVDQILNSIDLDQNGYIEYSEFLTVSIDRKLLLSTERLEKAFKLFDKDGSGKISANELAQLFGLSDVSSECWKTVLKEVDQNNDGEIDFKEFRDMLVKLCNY

FC(F)(F)c1cccc(-c2cc(NCCCn3ccnc3)nc(-c3ccncc3)n2)c1
inactive: inhibition [3] 5% | outcome [5] | outcome [6] | outcome [7] | outcome [8]
active: growth inhibition [1] 100% | inhibition [2] 50% | growth inhibition [4] 101%

COc1cccc(C(=O)Nc2ccc(-c3nc4ccccc4[nH]3)cc2)c1
inactive: growth inhibition [1] 19% | inhibition [2] 28% | inhibition [3] -3% | outcome [5] | outcome [6] | outcome [7] | outcome [8]
active: growth inhibition [4] 95%

CC(C)(C)c1cc(N=NC(=O)c2ccncc2)cc(C(C)(C)C)c1O
inactive: inhibition [2] 47% | inhibition [3] 1% | outcome [5] | outcome [6] | outcome [7] | outcome [8]
active: growth inhibition [1] 99% | growth inhibition [4] 99%

COc1cc2ncnc(Nc3ccc4nc(-c5ccccc5)[nH]c4c3)c2cc1OC
inactive: growth inhibition [1] 32% | inhibition [2] 15% | inhibition [3] -5% | outcome [5] | outcome [6] | outcome [7] | outcome [8]
active: growth inhibition [4] 92%

COCCOc1cc(C)c(C2CCN(CCCCNC(=O)c3ccc(NC(=O)c4ccc(Cl)cc4)cc3)CC2)cc1C
inactive: growth inhibition [1] 30% | inhibition [2] 15% | inhibition [3] -2% | outcome [5] | outcome [6] | outcome [7] | outcome [8]
active: growth inhibition [4] 88%

FC(F)(F)c1ccc2nccc(NN=Cc3cccc(Cl)c3)c2c1
inactive: growth inhibition [1] 2% | inhibition [2] -3% | inhibition [3] -8% | outcome [5] | outcome [6] | outcome [7] | outcome [8]
active: growth inhibition [4] 97%

O=C(/C=C/c1ccc(Cl)c(Cl)c1)NCCCCCN1CCCN(C(=O)Nc2ccc([N+](=O)[O-])cc2)CC1
active: growth inhibition [4] 97%
inactive: growth inhibition [1] 28% | inhibition [2] 32% | inhibition [3] -1% | outcome [5] | outcome [6] | outcome [7] | outcome [8]

Cc1cccc(C(O)CNc2ccnc(Nc3cccc(-c4csc(C)n4)c3)n2)c1 (stereo unspecified)
active: growth inhibition [1] 88% | growth inhibition [4] 99%
inactive: inhibition [2] 29% | inhibition [3] 2% | outcome [5] | outcome [6] | outcome [7] | outcome [8]

Cc1cc(F)ccc1-c1nc(NCC(O)CNCCc2ccccc2)nc2c1ccc(=O)n2-c1c(F)cccc1F (stereo unspecified)
active: growth inhibition [1] 100% | growth inhibition [4] 100%
inactive: inhibition [2] 25% | inhibition [3] -5% | outcome [5] | outcome [6] | outcome [7] | outcome [8]

Cc1ccc(S(=O)(=O)NC2=NC(C)(C)N(OCc3ccc(Cl)c(Cl)c3)C(N)=N2)cc1
active: growth inhibition [4] 88%
inactive: growth inhibition [1] -3% | inhibition [2] -5% | inhibition [3] 3% | outcome [5] | outcome [6] | outcome [7] | outcome [8]

O=S(=O)(Nc1cccc(CCN2CCC(N3CCCCC3)CC2)c1)c1ccc(Oc2ccccc2)nc1
inactive: growth inhibition [1] -4% | inhibition [2] 8% | inhibition [3] -2% | outcome [5] | outcome [6] | outcome [7] | outcome [8]
active: growth inhibition [4] 99%

O=C(N[C@@H](CC1CCCCC1)C(=O)NCCN1CCCC1)c1ccc(O)c(-c2ccc(Cl)c(Cl)c2)c1
inactive: inhibition [2] 16% | inhibition [3] 2% | outcome [5] | outcome [6] | outcome [7] | outcome [8]
active: growth inhibition [1] 99% | growth inhibition [4] 99%

Cc1cc(N[C@@H](Cc2ccccc2)C(=O)NCc2cccc(F)c2)nc(Nc2ccccc2)n1
inactive: inhibition [2] 20% | inhibition [3] 5% | outcome [5] | outcome [6] | outcome [7] | outcome [8]
active: growth inhibition [1] 92% | growth inhibition [4] 100%

CCn1cc(-c2nc(-c3cc(OC)cc(OC)c3)no2)c(=O)c2ccccc21
inactive: inhibition [2] -7% | inhibition [3] 0% | outcome [5] | outcome [6] | outcome [7] | outcome [8]
active: growth inhibition [1] 77% | growth inhibition [4] 89%

CCCNc1ccc2nccc(CCN3CCC(NCc4ccc5c(n4)NC(=O)CS5)CC3)c2n1
active: growth inhibition [4] 103%
inactive: growth inhibition [1] -1% | inhibition [2] 24% | inhibition [3] -1% | outcome [5] | outcome [6] | outcome [7] | outcome [8]

Cc1cc(N[C@@H](Cc2ccccc2)C(=O)Nc2ccccc2)nc(NCCc2ccccn2)n1
inactive: inhibition [2] -3% | inhibition [3] -1% | outcome [5] | outcome [6] | outcome [7] | outcome [8]
active: growth inhibition [1] 50% | growth inhibition [4] 97%

c1cncc(CCNCc2ccc(-c3ccc(CNC4Cc5ccccc5C4)cc3)cc2)c1
inactive: growth inhibition [1] 29% | inhibition [2] 32% | inhibition [3] 1% | outcome [5] | outcome [6] | outcome [7] | outcome [8]
active: growth inhibition [4] 92%

CCc1cc(OC)ccc1C1CCN(CCCCNC(=O)c2ccc(NC(=O)c3ccc(Cl)cc3)cc2)CC1
active: growth inhibition [1] 61% | growth inhibition [4] 95%
inactive: inhibition [2] 23% | inhibition [3] 6% | outcome [5] | outcome [6] | outcome [7] | outcome [8]

CCN(CCCN1CCCCC1)c1cc(C)nc(Nc2cccc(C(F)(F)F)c2)n1
active: growth inhibition [1] 88% | growth inhibition [4] 102%
inactive: inhibition [2] 25% | inhibition [3] 5% | outcome [5] | outcome [6] | outcome [7] | outcome [8]

O=C(Nc1ccncc1)Nc1ccc2c(c1)CCN(C1CCC1)CC2
active: growth inhibition [4] 87%
inactive: growth inhibition [1] 4% | inhibition [2] -1% | inhibition [3] 4% | outcome [5] | outcome [6] | outcome [7] | outcome [8]

CC(C)Cn1ncc2c3c(N)nc(N)nc3ccc21
active: growth inhibition [1] 73% | inhibition [2] 63% | growth inhibition [4] 94%
inactive: inhibition [3] 1% | outcome [5] | outcome [6] | outcome [7] | outcome [8]

CC1(C)[C@H]2CC[C@@H](CNc3nc(NCCc4cnc[nH]4)nc(Nc4ccc5c(c4)OCO5)n3)[C@@H]1C2
inactive: inhibition [2] 3% | inhibition [3] -4% | outcome [5] | outcome [6] | outcome [7] | outcome [8]
active: growth inhibition [1] 88% | growth inhibition [4] 101%

CN(Cc1ccccc1)C(=O)c1nn(CCCN2CCC(N3CCCC3)CC2)cc1-c1ccc(Cl)c(Cl)c1
inactive: inhibition [2] 43% | inhibition [3] 0% | outcome [5] | outcome [6] | outcome [7] | outcome [8]
active: growth inhibition [1] 66% | growth inhibition [4] 102%

O=C(CCN(Cc1ccco1)c1nc(-c2ccc(F)cc2)nc2ccccc12)NC1CC1
inactive: inhibition [2] -12% | inhibition [3] 4% | outcome [5] | outcome [6] | outcome [7] | outcome [8]
active: growth inhibition [1] 54% | growth inhibition [4] 94%

Cc1c(C)n(C2CCCCC2)c2ncnc(OC3CCN(CC(=O)N4CCCC4)CC3)c12
active: growth inhibition [1] 59% | growth inhibition [4] 95%
inactive: inhibition [2] 31% | inhibition [3] -4% | outcome [5] | outcome [6] | outcome [7] | outcome [8]

COc1cc2nc(NCCc3ccccc3)nc(NC(C)c3ccccc3)c2cc1OC (stereo unspecified)
active: growth inhibition [1] 100% | growth inhibition [4] 99%
inactive: inhibition [2] 9% | inhibition [3] 1% | outcome [5] | outcome [6] | outcome [7] | outcome [8]

Cn1cc(C2CCN(CCCCNC(=O)c3ccc(C(=O)Nc4ccc(C#N)cc4)cc3)CC2)c2ccccc21
inactive: inhibition [2] 16% | inhibition [3] -4% | outcome [5] | outcome [6] | outcome [7] | outcome [8]
active: growth inhibition [1] 58% | growth inhibition [4] 100%

COc1cc([N+](=O)[O-])ccc1NC(=O)Nc1ccc(OC(F)(F)F)cc1
active: growth inhibition [1] 72% | growth inhibition [4] 84%
inactive: inhibition [2] 14% | inhibition [3] 3% | outcome [5] | outcome [6] | outcome [7] | outcome [8]

CCCc1cccc(OC)c1OCCCON1C(N)=NC(N)=NC1(C)C
inactive: inhibition [3] 5% | outcome [5] | outcome [6] | outcome [7] | outcome [8]
active: growth inhibition [1] 97% | inhibition [2] 65% | growth inhibition [4] 94%

COc1cc(CNc2ncc(-c3ccsc3)c(-c3nccs3)n2)cc(OC)c1
inactive: inhibition [2] 3% | inhibition [3] -3% | outcome [5] | outcome [6] | outcome [7] | outcome [8]
active: growth inhibition [1] 82% | growth inhibition [4] 86%

Cc1cc(NC(c2ccc(Cl)cc2)c2ccc3cccnc3c2O)no1 (stereo unspecified)
active: inhibition [2] 50% | growth inhibition [4] 88%
inactive: growth inhibition [1] 26% | inhibition [3] 5% | outcome [5] | outcome [6] | outcome [7] | outcome [8]

COc1ccc(-c2nc3c(N)nc(N)nc3nc2C(C)C)cc1
inactive: growth inhibition [1] -4% | inhibition [3] 6% | outcome [5] | outcome [6] | outcome [7] | outcome [8]
active: inhibition [2] 71% | growth inhibition [4] 96%

Cc1cc(NCC(c2ccccc2)c2ccccc2)nc(NCc2ccc(C(F)(F)F)cc2)n1
inactive: inhibition [2] 29% | inhibition [3] 2% | outcome [5] | outcome [6] | outcome [7] | outcome [8]
active: growth inhibition [1] 79% | growth inhibition [4] 102%

S=C(Nc1cccc(Cl)c1)NC1CCN(c2ccnc3cc(Cl)ccc23)C1 (stereo unspecified)
active: growth inhibition [1] 89% | growth inhibition [4] 100%
inactive: inhibition [2] 16% | inhibition [3] -3% | outcome [5] | outcome [6] | outcome [7] | outcome [8]

CCN1CCN(c2cc(C)c3cc(NC(=O)C=Cc4cccc(OC)c4OC)ccc3n2)CC1
inactive: growth inhibition [1] 38% | inhibition [2] 18% | inhibition [3] -3% | outcome [5] | outcome [6] | outcome [7] | outcome [8]
active: growth inhibition [4] 99%

N=C(N)c1ccc(C=CC(=O)NCC(O)CNC(=O)C=Cc2ccc(C(=N)N)cc2)cc1 (stereo unspecified)
active: growth inhibition [1] 80% | growth inhibition [4] 90%
inactive: inhibition [2] -14% | inhibition [3] -1% | outcome [5] | outcome [6] | outcome [7] | outcome [8]

CN(C)Cc1ccc(-c2cc3ncnc(Nc4ccc(OCc5cccc(F)c5)c(Cl)c4)c3s2)[nH]1
active: growth inhibition [1] 87% | inhibition [2] 53% | growth inhibition [4] 99%
inactive: inhibition [3] 6% | outcome [5] | outcome [6] | outcome [7] | outcome [8]
